Source: the supplement of paper PMC5641865, “A screen for kinase inhibitors identifies antimicrobial imidazopyridine aminofurazans as specific inhibitors of the Listeria monocytogenes PASTA kinase PrkA” (The Journal of Biological Chemistry, 2017)
Several values for one entry are separate records, joined by “and”; a condition that tells them apart may be missing. Identical values can stand only once. ± gives the standard deviation of the averaged measurements.

system: Listeria monocytogenes 10403S; assay: growth inhibition relative to ceftriaxone-alone control; higher = stronger potentiation of ceftriaxone growth inhibition; details: 10 µM; ceftriaxone 1 ug/ml; 12 h
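Note: End-point A600 read in BHI broth at 37 °C with 2% DMSO, inhibition computed as (1 − OD with compound plus ceftriaxone ÷ OD with ceftriaxone only) × 100.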

SMILES | growth inhibition
O=C1NC(=O)/C(=C/c2ccc3c(c2)OC(F)(F)O3)S1 | 41.2 ± 7.3%
CC(C)c1ccc(Nc2nccc(-c3cnn4ncccc34)n2)cc1 | -0.923 ± 0.22%
CC(C)(C)c1cnc(CSc2cnc(NC(=O)C3CCNCC3)s2)o1 | 29.5 ± 24%
O=C1NCCc2[nH]c(-c3ccncc3)cc21 | 22.8 ± 14%
COc1cccc(-n2nc(C)c3c(N/N=C(\C)c4ccncc4)ncnc32)c1 | -12.5 ± 20%
O=C(NC1CCNCC1)c1n[nH]cc1NC(=O)c1c(Cl)cccc1Cl | 13.4 ± 5.9%
CN1CCN(c2ccc3nc(-c4c(N)c5c(F)cccc5[nH]c4=O)[nH]c3c2)CC1 [Dovitinib (TKI-258)] | 1.47 ± 0.1%
COc1ccc(Nc2ncc(-c3ccccc3)o2)cc1OC | 10.7 ± 3.4%
COc1cc2ncnc(Nc3cccc(Cl)c3)c2cc1OC [AG-1478 (Tyrphostin AG-1478)] | 31.5 ± 11%
COc1ccc(-c2ccncc2)cc1C(N)=O | -4.48 ± 7.1%
Nc1nc(-c2ccc(F)cc2)c(-c2ccc3ncccc3n2)s1 | -1.57 ± 2.7%
Nc1nccc(-c2c(-c3ccc(F)cc3)ncn2C2CCC(O)CC2)n1 (stereo not drawn) | -2.07 ± 1.6%
CCn1c(-c2nonc2N)nc2c(C#CC(C)(C)O)ncc(OCC3CCNCC3)c21 | 29.8 ± 9.6%
COc1ccc(C2=C(N3CCc4ccccc43)C(=O)NC2=O)cc1 | -2.53 ± 0.37%
CCn1cc(-c2ccnc3[nH]ccc23)c(-c2cccc(NC(=O)Nc3ccc(OCc4ccccc4)cc3)c2)n1 | -0.807 ± 2.3%
FC(F)(F)c1ccc(/C=C/c2nc(COc3ccc(CCCCn4ccnn4)cc3)co2)cc1 [Mubritinib (TAK 165)] | 16.1 ± 6.1%
NC(=O)c1sc(-n2cnc3cc(C(F)(F)F)ccc32)cc1OCc1ccccc1Br | -7.84 ± 1.8%
CCN1CCN(Cc2ccc(-c3cc4c(N[C@H](C)c5ccccc5)ncnc4[nH]3)cc2)CC1 | 22.1 ± 4.2%
COc1ccc(-c2ccc3c(NC(=O)C4CC4)n[nH]c3n2)cc1 | -7.27 ± 8.3%

SMILES | growth inhibition
COC(=O)Nc1ccc(-c2nc(N3CCOCC3)c3cnn(C4CCN(Cc5cccnc5)CC4)c3n2)cc1 | 33.8 ± 29%
N#Cc1ccc2c(-c3ccnc(NC4CC4)n3)c(-c3ccc(F)cc3)nn2c1 | 7 ± 2.3%
COc1cc(N2CCN(C(C)C)CC2)ccc1Nc1nc(Nc2ccc(F)cc2C(=O)NC[C@@H](O)CO)c2cc[nH]c2n1 | 5.09 ± 0.17%
CC(=O)Nc1cccc(C#Cc2cncnc2Nc2ccc(OCc3cccc(F)c3)c(Cl)c2)n1 | -0.967 ± 4.2%
CN(c1ncccc1CNc1nc(Nc2ccc3c(c2)CC(=O)N3)ncc1C(F)(F)F)S(C)(=O)=O | 41.8 ± 28%
CC[C@H](CO)Nc1nc(NCc2ccccc2)c2ncn(C(C)C)c2n1 [Roscovitine (Seliciclib, CYC202)] | 22.9 ± 22%
CCC(=O)Nc1ccc(C)c(-c2ccc(C(=O)NCC3CC3)cc2)c1 | -2.46 ± 1.9%
COc1cc(Nc2ncc3c(C)nc(-c4cccc(Oc5ccccc5)c4)n3n2)cc(OC)c1OC | -18.3 ± 17%
COC(=O)Nc1nc2ccc(S(=O)(=O)c3ccc(NC(=O)Nc4cc(C(F)(F)F)ccc4F)cc3)cc2[nH]1 | -13.3 ± 8.2%
CC(C)c1ccc2c(c1)NC(=O)/C2=N/Nc1ccc(S(N)(=O)=O)cc1 | -0.275 ± 0.88%
COc1cc2c(cc1Nc1nc(Nc3cccc(F)c3C(N)=O)c3cc[nH]c3n1)N(C(=O)CN1CCN(C(C)C)CC1)CC2 | -7.97 ± 11%
Cc1ccc([N+](=O)[O-])cc1S(=O)(=O)N(C)/N=C/c1cnc2ccc(Br)cn12 | 2.5 ± 4.3%
CCS(=O)(=O)c1ccc(OC)c(Nc2ncc(-c3cccc(OC)c3)o2)c1 | -9.19 ± 17%
c1ccc2c(-c3cnn4cc(-c5ccc(N6CCNCC6)cc5)cnc34)ccnc2c1 | 24.6 ± 12%
C=CC(=O)Nc1cc2c(Nc3ccc(F)c(Cl)c3)ncnc2cc1OCCCN1CCOCC1 [CI-1033 (Canertinib)] | 21.5 ± 6.1%
N#CC1(c2ccc(NC(=O)c3cccnc3NCc3ccncc3)cc2)CCCC1 [Apatinib (YN968D1)] | 12.7 ± 6.2%
CC1(COc2ccc3c(c2)ncn3-c2ccc3cccc(N4CCC(N)CC4)c3n2)COC1 | 32 ± 14%
C#Cc1cccc(Nc2ncnc3cc(OCCOC)c(OCCO)cc23)c1 | 19.2% and 5.86%
CCN(CC)S(=O)(=O)c1ccc(OC)c(Nc2ncc(-c3ccccc3)o2)c1 | -5.97 ± 2.9%
